# Experimental data as given in PubChem BioAssay (NCATS).
# Records with an inconclusive call do not appear. Where a call stands in place of a potency, no number is given. Active and inactive are the calls of the source. Calls follow the shape of the dose curve; as a rule, active = well fitted inhibition curve with a large enough effect; inconclusive = small, poorly fitted or top-dose-only effect; inactive = flat fitted curve, though single readings scatter. Where a SMILES comes first, the peptide text is derived from it. Bridges are numbered along the chain shown (N, C = ends). [ ]: non-standard residue; d: D form. hArg = N=C(N)NCCCC[C@H](N)C(=O)O; Mpa = O=C(O)CCS
# Test system: DIV14
# Assay: qHTS profiling for inhibitors of Plasmodium falciparum proliferation (AID 504749); also: nearly all actives have a fitted effect of over 60% in size
# Details: P. falciparum in erythrocytes, SYBR Green DNA, 72 h; series mostly up to 28.7 µM
# Method in brief: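 P. falciparum-infected erythrocytes (0.3% parasitemia, 2.5% hematocrit) incubated with compound 72 h at 37 C, 5% CO2. Parasite DNA detected by SYBR Green after lysis, overnight at room temperature; normalised to 0.29 uM artemisinin and DMSO.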
row,Structure (SMILES),Potency
1,O=C(Cn1ccnc1[N+](=O)[O-])NCCO,inactive
2,Cc1c(C)c2c(c(C)c1OC(=O)c1cccnc1)CC[C@@](C)(CCC[C@H](C)CCC[C@H](C)CCCC(C)C)O2,inactive
3,COc1ccc2cc(CCC(C)=O)ccc2c1,inactive
4,CN(C/C=C/C#CC(C)(C)C)Cc1cccc2ccccc12,inactive
5,CCN(CC)CCc1nc(-c2ccccc2)no1,inactive
6,COc1nccnc1NS(=O)(=O)c1ccc(N)cc1,inactive
7,Cn1c([N+](=O)[O-])cnc1COC(N)=O,inactive
8,COC(=O)c1ccc(O)cc1,inactive
9,COc1ccccc1OC(=O)Oc1ccccc1OC,inactive
10,O=C(/C=C/c1ccccc1)OCc1ccccc1,inactive
11,Cc1c(Cn2ccnc2)c2ccccc2n1CCC(=O)O,inactive
12,NC(=O)[C@@H]1CSSCCC(=O)N[C@@H](CCCCN=C(N)N)C(=O)NCC(=O)N[C@@H](CC(=O)O)C(=O)N[C@@H](Cc2c[nH]c3ccccc23)C(=O)N2CCC[C@H]2C(=O)N1 ([Mpa][hArg]GDWPC-NH2; disulfide 1-7),inactive
13,N[C@@H](Cc1ccc(O)cc1)C(=O)O,inactive
14,CC1CCc2cc(F)cc3c(=O)c(C(=O)O)cn1c23 (stereo not given),inactive
15,C[C@@H]1O[C@@H](OC[C@H]2O[C@@H](Oc3c(-c4ccc(O)c(O)c4)oc4cc(O)cc(O)c4c3=O)[C@H](O)[C@@H](O)[C@@H]2O)[C@H](O)[C@H](O)[C@H]1O,inactive
16,Cc1onc(-c2ccccc2)c1-c1ccc(S(N)(=O)=O)cc1,inactive
17,COc1ccc(C(=O)NCc2ccc(OCCN(C)C)cc2)cc1OC,inactive
18,Cc1ccsc1C(=CCCN1CCC[C@@H](C(=O)O)C1)c1sccc1C,inactive
19,CCCCCCCC(=O)OCC(COC(=O)CCCCCCC)OC(=O)CCCCCCC,inactive
20,CN/C(=C\[N+](=O)[O-])NCCSCc1csc(CN(C)C)n1,inactive
21,NS(=O)(=O)c1ccc(C(=O)O)cc1,inactive
22,CCOC(N)=O,inactive
23,Cc1c(NC(C)C)c(=O)n(-c2ccccc2)n1C,inactive
24,CCOc1ccc(C(=O)OCCN(CC)CC)cc1,inactive
25,O=C(OOC(=O)c1ccccc1)c1ccccc1,inactive
26,C=CCSCC1Nc2cc(Cl)c(S(N)(=O)=O)cc2S(=O)(=O)N1 (stereo not given),inactive
27,Cc1c(NC(=O)c2cccnc2)c(=O)n(-c2ccccc2)n1C,inactive
28,CCOc1cc(NC(C)=O)ccc1C(=O)OC,inactive
29,Cc1ncc(CO)c(CN)c1O,inactive
30,NS(=O)(=O)c1ccc(NC(=O)CCC(=O)O)cc1,inactive
